Assay results from PubChem BioAssay (NCI).
Compounds without any hit were thinned out: in the full panel of roughly 83,000, 20% have a hit.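 In brief: 96-well plates, 48 h treatment, single concentration, percent growth endpoint.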 The source made the active and inactive calls. Rule for the calls: active = growth percent below 10; inactive = the rest.

Key:
Experiment in all cases: NCI-60 one-dose screen, 48 h (100 = growth as untreated, 0 = no growth, -100 = all killed)
Settings in all cases: 10 µM unless noted
[1] = test system: SK-MEL-2 melanoma
[2] = test system: EKVX NSCLC
[3] = test system: SN12C renal
[4] = test system: UO-31 renal
[5] = test system: TK-10 renal
[6] = test system: ACHN renal
[7] = test system: CAKI-1 renal
[8] = test system: CCRF-CEM leukemia
[9] = test system: MOLT-4 leukemia
[10] = test system: SR leukemia
[11] = test system: RPMI-8226 leukemia
[12] = test system: OVCAR-8 ovarian
[13] = test system: OVCAR-5 ovarian
[14] = test system: OVCAR-4 ovarian
[15] = test system: SK-OV-3 ovarian
[16] = test system: IGROV1 ovarian
[17] = test system: NCI/ADR-RES ovarian
[18] = test system: HS 578T breast
[19] = test system: OVCAR-3 ovarian
[20] = test system: A498 renal

Measured: growth

O=C(N/N=C/c1cccc(O)c1)c1ccc(C(F)(F)F)nc1Nc1cccc(C(F)(F)F)c1
active: [2] 5.06% | [3] 7.08% | [4] -9.68% | [6] -6.85% | [7] -22% | [8] -38.3% | [9] -20.5% | [10] -38.7% | [11] -37.2%
inactive: [1] 12.9% | [5] 15.6% | [12] 18.1% | [13] 34.3% | [14] 10.5% | [15] 24.6% | [16] 15% | [17] 13.6%

N#Cc1ccc(-c2csc(Nc3ccc4nc5n(c(=O)c4c3)CCC5)n2)cc1
inactive: [1] 95.4% | [2] 99% | [3] 104% | [4] 100% | [5] 110% | [6] 108% | [7] 102% | [8] 51.8% | [9] 92.8% | [10] 93.6% | [11] 109% | [12] 106% | [13] 103% | [14] 109% | [15] 176% | [16] 107% | [18] 115% | [17] 105%

Clc1ccc2[nH]cc(-c3cncn3CCc3ccccc3)c2c1
inactive: [1] 52.5% | [2] 34.4% | [3] 57.2% | [4] 42.2% | [5] 42.8% | [6] 66% | [7] 39% | [8] 54.1% | [9] 51% | [10] 41% | [11] 22.6% | [12] 32.9% | [13] 74.7% | [14] 14.2% | [15] 41.1% | [16] 69.3% | [19] 55.4% | [18] 51.3% | [17] 51.1%

COc1ccc(OC)c(CCn2cncc2-c2c[nH]c3cc(Br)ccc23)c1
active: [1] 7.7%
inactive: [2] 35.3% | [3] 49.5% | [4] 39.5% | [5] 45.9% | [6] 58.3% | [7] 35.5% | [8] 36.8% | [9] 16.2% | [10] 13.6% | [11] 16.7% | [12] 24.7% | [13] 79.5% | [14] 21.6% | [15] 38.8% | [16] 47.9% | [19] 32.7% | [18] 59.8% | [17] 19.4%

CSc1nc(N)c2c(n1)N(C)C=NS2(=O)=O
inactive: [1] 123% | [2] 113% | [3] 99.3% | [4] 87.1% | [5] 109% | [6] 99% | [7] 98.2% | [8] 94.4% | [9] 107% | [10] 102% | [11] 103% | [12] 102% | [13] 93.7% | [14] 108% | [15] 117% | [16] 119% | [17] 103%

CC1CN(/N=C/c2ccc([N+](=O)[O-])o2)C(=N)O1 (stereo unspecified)
inactive: [1] 123% | [2] 104% | [3] 91% | [4] 73.9% | [5] 105% | [6] 92.9% | [7] 96.4% | [8] 112% | [9] 107% | [10] 107% | [11] 97.4% | [12] 96.6% | [13] 106% | [14] 101% | [15] 118% | [16] 98.3% | [19] 105% | [18] 105% | [17] 101%

N/C(=N\c1nc2ccccc2s1)NC(=O)Nc1ccccc1Cl
inactive: [1] 18.8% | [2] 41.2% | [3] 42.2% | [4] 54.2% | [5] 69.4% | [6] 42.2% | [7] 32.7% | [8] 12.9% | [9] 13.9% | [11] 10.1% | [12] 15.5% | [13] 32.5% | [14] 69.3% | [15] 31.8% | [16] 20.8%
active: [10] 9.92% | [19] -14.2% | [17] 6.38%

Cc1ccccc1NC(=O)N/C(N)=N/c1nc2ccccc2s1
inactive: [1] 37.6% | [2] 39.6% | [3] 40% | [4] 54.6% | [5] 67% | [6] 39.2% | [7] 38.8% | [8] 14.2% | [9] 14.9% | [11] 16.3% | [12] 19.7% | [13] 35.5% | [14] 65% | [15] 65% | [16] 14.7% | [18] 42.1%
active: [10] 8.11% | [19] 1.83% | [17] 8.91%

CN(C)c1ncnc2c1ncn2C1CCCCO1 (stereo unspecified)
inactive: [1] 102% | [2] 102% | [3] 93.8% | [4] 73.2% | [5] 101% | [6] 104% | [7] 102% | [8] 94.9% | [9] 95.1% | [10] 87.7% | [12] 107% | [13] 104% | [14] 104% | [15] 107% | [16] 112% | [19] 113% | [17] 108%

COc1ccc2c(c1)c(CC(=O)[Se]C)c(C)n2C(=O)c1ccc(Cl)cc1
inactive: [1] 12.4% | [4] 14.7% | [6] 10.4% | [8] 13% | [10] 13.4% | [11] 62.6% | [13] 36.8% | [14] 37.2% | [15] 40.7%
active: [2] -26.7% | [3] -4.23% | [5] -58.4% | [7] -35.1% | [12] -46.9% | [16] -3.14% | [19] -12.4% | [18] 8.49% | [17] 3.71%

O=C(O)C1C(c2ccccc2)c2ccccc2C(O)C1CO (stereo unspecified)
inactive: [1] 98.7% | [2] 119% | [3] 98.1% | [4] 78.2% | [5] 102% | [6] 97.3% | [7] 112% | [8] 92.9% | [9] 104% | [10] 99.6% | [12] 103% | [13] 101% | [14] 108% | [15] 94.9% | [16] 118% | [19] 134% | [17] 109%

C[C@]12CC[C@H](O)CC1=CC[C@@H]1[C@@H]2CC[C@]2(C)C(c3cccnc3)=CC[C@@H]12
inactive: [1] 27.6% | [2] 38.8% | [3] 91% | [4] 36.9% | [5] 93.6% | [6] 61% | [20] 64.4% | [8] 51.3% | [9] 34.1% | [13] 92.3% | [14] 49.7% | [15] 87.8% | [16] 43.5% | [19] 56.1% | [18] 13.6% | [17] 49.9%
active: [10] 0.438%

COc1ccc(/C=C/C(=O)c2cccc(NS(C)(=O)=O)c2)cc1
inactive: [1] 114% | [2] 94.6% | [3] 82.8% | [4] 48.6% | [5] 92.2% | [6] 93.4% | [20] 101% | [9] 40.8% | [13] 94.9% | [14] 81.5% | [15] 110% | [18] 83.2% | [17] 85.2%
active: [8] 1.69% | [10] -10.2% | [16] 7.92%

COc1ccc2c3c(ccc2c1)C(=O)/C(=C\O)CC3
inactive: [1] 99.8% | [2] 78.5% | [3] 100% | [4] 96.6% | [5] 93.4% | [7] 105% | [8] 72.4% | [9] 88.4% | [10] 94.6% | [12] 97.4% | [13] 107% | [14] 100% | [15] 91.6% | [16] 111% | [19] 99.6% | [17] 96.3%

NS(=O)(=O)c1ccc(-n2ncc3c(N/N=C/c4ccccc4)ncnc32)cc1
inactive: [1] 70.5% | [2] 108% | [3] 93% | [4] 68.8% | [5] 93.6% | [7] 53.4% | [20] 111% | [8] 84.6% | [9] 71.4% | [10] 50.8% | [11] 83.4% | [12] 55.5% | [13] 97.2% | [14] 54.3% | [15] 107% | [16] 76.5% | [19] 99.9% | [18] 113% | [17] 87.6%

Clc1ccc2c(c1)C(Br)c1cc(Cl)cc(Cl)c1-2 (stereo unspecified)
inactive: [1] 95.5% | [2] 46.2% | [3] 27.5% | [4] 76.6% | [5] 118% | [6] 99.1% | [20] 120% | [12] 101% | [13] 84.4% | [14] 88.5% | [15] 80% | [16] 57.1% | [19] 91.7% | [18] 65.1% | [17] 96.1%
active: [8] -37.8% | [9] -20.2% | [10] -4.33%

COc1ccc(CNC(=O)c2c(C)n([O-])c3ccccc3[n+]2=O)cc1
inactive: [1] 95.8% | [2] 83.8% | [3] 101% | [4] 32.9% | [5] 120% | [7] 112% | [20] 96.1% | [8] 98.4% | [9] 93.4% | [10] 97.4% | [11] 96.3% | [12] 96.5% | [13] 89.9% | [14] 97.7% | [15] 99.3% | [19] 115% | [17] 54.2%
